# PLK1 PBD inh: blocks phosphopeptide binding to human PLK1 polo-box domain | P53350 | Plk1 PBD binding of FITC phosphopeptide, fluorescence polarization | Potency, µM, without a hit: max response, negative = inhibition, hits mostly inhibitors | hit rate 2.8% among 360,000; further: series mostly up to about 57 µM; on the % scale 0 is the no-effect control and ±100 the full control effect; nearly all actives have a fitted effect of over 65% in size
# USP1 inh: blocks the human USP1/UAF1 deubiquitinase complex; recombinant USP1/UAF1, Ub-Rhodamine cleavage fluorescence; Potency, µM (highest dose often 57.1 µM), without a hit: at the highest dose activity change, negative = inhibition, actives largely listed as inhibitors; O94782; hit rate 0.23% among 390,000; further: on the % scale 0 is the no-effect control and ±100 the full control effect; nearly all actives have a fitted effect of over 60% in size
#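 USP1/UAF1 complex (1 nM) preincubated 15 min at room temperature with compound, then Ub-Rho substrate (150 nM final) added. Kinetic fluorescence at 480/540 nm over 6 reads at 60 s intervals; 50 mM HEPES pH 7.8, 0.5 mM EDTA, 0.1 mg/ml BSA, 1 mM TCEP, 0.01% Tween-20.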
# TSG101-PTAP inh: blocks PTAP/TSG101 interaction to inhibit HIV-1 budding | Fluorescence polarization, FITC-PTAP peptide / Tsg101 binding | Q99816 | Potency, µM (series often up to 115 µM), for the others: at the top dose activity change, negative = inhibition, most hits filed as inhibitors | 340,000 tested, under 10 active; active means well fitted inhibition curve with a large enough effect in the main read-out, with a control signal flat, not every such curve was filed as active; inconclusive means small, poorly fitted or top-dose-only effect, or effect the other way, or a change in a side signal; inactive means no such curve, though single readings can be large or run the other way; further: % of control where 0% means no effect
# Target sequence (Q99816 whole entry, looked up): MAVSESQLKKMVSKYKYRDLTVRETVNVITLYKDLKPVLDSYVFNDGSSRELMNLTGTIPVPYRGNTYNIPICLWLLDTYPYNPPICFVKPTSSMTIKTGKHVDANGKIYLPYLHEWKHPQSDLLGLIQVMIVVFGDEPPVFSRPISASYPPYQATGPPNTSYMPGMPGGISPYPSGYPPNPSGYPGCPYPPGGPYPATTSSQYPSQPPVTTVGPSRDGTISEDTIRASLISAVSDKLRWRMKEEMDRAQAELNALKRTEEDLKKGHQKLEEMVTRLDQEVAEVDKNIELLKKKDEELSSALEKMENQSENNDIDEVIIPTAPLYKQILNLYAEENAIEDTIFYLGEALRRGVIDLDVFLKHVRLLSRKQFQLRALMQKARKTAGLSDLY
#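 FP read-out: FITC-PTAP peptide, 50 nM final, binding Tsg101 binding domain, 10 uM final; 20 min, r.t.; 10 mM HEPES pH 7.5, 0.15 M NaCl, 0.01% Tween 20, 3 mM EDTA, 0.1 mM TCEP.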
# VDR inh: vitamin D3 receptor (human) inhibition | P11473 | VDR-SRC2-3 peptide fluorescence polarization, 2 h | Potency, µM, inactives show max response, negative = inhibition, most hits filed as inhibitors | hit rate 0.93% among 400,000; further: on the % scale 0 is the no-effect control and ±100 the full control effect
#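 Reagent solutions, kept cold and dark, are dispensed first; compounds are then pinned in at 23 nl, plates briefly spun, and incubated 2 h at ambient temperature. Inhibition of VDR–SRC2-3 peptide binding is read by fluorescence polarization.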
# KAT2A inh: inhibitors of human GCN5L2 histone acetyltransferase. Q92830. GCN5L2 HAT assay, ThioGlo1 CoA-SH fluorescence. Potency, µM (series often up to 58.9 µM), for inactives: at the top dose activity change, negative = inhibition, hits mostly inhibitors. hit rate 0.21% among 390,000. AID 504327; further: on the % scale 0 is the no-effect control and ±100 the full control effect
#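 Fluorescence readout, Ex340nm/Em540nm: ThioGlo1 (50uM final) reacts with free CoA thiol released as 20nM GCN5L2 acetylates H3(1-25) peptide (75uM) using acetyl-CoA (70uM). Compound and enzyme sat 15 min beforehand; 20 min room-temperature reaction.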
# An asterisk follows results filed as active; ? = inconclusive; nt = not tested or not shown; ! = a repeat was not active. A selection: hits, their analogues and other compounds. The true share with any hit is near 3%. Unless noted, the call rests on the fitted dose curve; in most records, active means well fitted curve in the direction sought with a large enough effect; inconclusive means small, poorly fitted or top-dose-only effect, or another doubt; inactive means no such curve, though single readings can be large; an effect the other way counts as inactive or inconclusive. Potency means the concentration at half of the fitted maximal effect.
SMILES,PLK1 PBD inh,USP1 inh,TSG101-PTAP inh,VDR inh,KAT2A inh
CCCCCCCCCCC/C=C\C/C=C\CCCC(=O)O,nt,nt,nt,-1%,5%
C=C(C)C1CC[C@]2(CO)CC[C@@]3(C)[C@H](CCC4[C@@]5(C)CCC(O)C(C)(C)C5CC[C@@]43C)C12 (stereo partly specified),nt,nt,nt,0%,-18%
OC1NC(=S)N(c2ccccc2)C1O (stereo unspecified),-7%,-6%,-6%,-17%,3%
C=CCSc1nc(C)c(CCC(C)C)c(=O)[nH]1,27µM*,-22%,-1%,-25%,-3%
O=C(Oc1ccccc1)N1CCC[C@@]2(CCN(c3ccccc3)C2)C1,nt,nt,nt,35µM*,-1%
O=C(CSc1nnc(-c2cccc(S(=O)(=O)N3CCCC3)c2)n1-c1ccccc1)Nc1ccc(C(=O)O)cc1,75µM*,-1%,-4%,0%,-24%
O=C(O)c1cccc(NC(=O)c2cc3cc(Br)cc(Br)c3oc2=O)c1,nt,-18%,nt,6%,-7%
Cc1nc2sccn2c(=O)c1S(=O)(=O)Nc1ccc(N2CCOCC2)c(Cl)c1,5%,-2%,-2%,1%,-17%
CCOC(=O)c1sc(N)nc1C(C)C,?,-18%,1%,4%,?
O=C(O)C1=CC(=C(c2ccc(O)c(C(=O)O)c2)c2ccc(O)c(C(=O)O)c2)C=CC1=O,nt,nt,nt,8.9µM*,0.32µM*
O=C(c1cc(COc2c(F)cccc2F)on1)N1CCN(C2CCCCC2)CC1,24µM*,-2%,-2%,-4%,-5%
COC(=O)c1c(Cl)c2n3ccccc3c(C)c(-c3ccccc3)c-2c1C(=O)OC,24µM*,-20%,-4%,-20%,-6%
CC(=O)OCC1=C(C(=O)O)N2C(=O)[C@@H](NC(=O)Cc3cccs3)[C@H]2SC1,?,16%,-4%,?,6%
COc1cc(C)c(/C=C/C(C)=C/C=C/C(C)=C/C(=O)O)c(C)c1C,30µM*,-33%,1%,45µM*!,25µM*
COC(=O)c1c(N)sc(C(=O)NCCc2ccccc2)c1C,21µM*,-19%,-2%,-9%,-1%
CCN(CC(=O)Nc1ccc(OC)cc1)C(=O)c1ccc2c(c1)NC(=O)CS2,-13%,-6%,-2%,-15%,-11%
COc1cc(C(C2C(=O)CC(C)(C)CC2=O)C2C(=O)CC(C)(C)CC2=O)ccc1O,?,-7%,0%,?,13%
O=C1c2cccnc2-c2ncccc21,-2%,-23%,-2%,5%,-3%
O=C(/C=C/c1ccc(O)cc1)c1ccc(O)cc1O,-22%,-24%,-2%,79µM*!,-16%
COc1ccc(C=O)cc1CSc1ccccn1,24µM*,-20%,1%,4%,-7%
O=C(O)COc1ccccc1/C=N/NC(=O)CNC(=O)c1ccc(F)cc1,8.4µM*,-21%,-1%,?,0%
CCOC(=O)COc1coc(CN2CCN(c3ccc(F)cc3)CC2)cc1=O,-11%,-21%,-5%,-15%,2%
CCOC(=O)c1c(N)sn(-c2ccccc2C)c1=S,5.3µM*,-15%,-5%,35µM*,-26%
CN(CCc1ccccc1)C(c1cc2ccccc2o1)c1nnnn1C(C)(C)C (stereo unspecified),-8%,nt,nt,nt,nt
O=c1[nH]sc2ccccc12,5.3µM*,3%,-4%,?,8.9µM*
SMILES,PLK1 PBD inh,USP1 inh,TSG101-PTAP inh,VDR inh,KAT2A inh
C/C(=N/NC(=O)CNC(=O)c1ccc2c(c1)OCO2)c1ccc2c(c1)CCCC2,-3%,-20%,-3%,-8%,-8%
CCOC(=O)c1c(N)sc(C(O)(C(F)(F)F)C(F)(F)F)c1-c1ccccc1,27µM*,-25%,-5%,?,-3%
CN(C)c1ccc(CN(CC2CCCO2)C(=O)COc2ccc(Cl)cc2)cc1 (stereo unspecified),nt,-12%,nt,11%,-4%
Cc1c(Cc2ccccc2)sc(NC(=O)Cc2ccccc2)c1C(N)=O,11µM*,-23%,-4%,?,nt
CCCN(C(=O)Cn1cnc2sc(C)c(S(=O)(=O)N3CCN(c4ncccn4)CC3)c2c1=O)c1cccc(C)c1,nt,-26%,nt,9%,0%
CC(C)c1ccc(/C=N/n2c(COc3ccccc3)n[nH]c2=S)cc1,24µM*,-30%,-2%,-14%,-14%
CCCc1nc(SCC(=O)c2ccc(F)cc2)c2ccccc2n1,?,-10%,1%,89µM*,-14%
CCOc1ccccc1CN1C(=O)c2ccccc2C1C(=O)NC1CCCCCC1 (stereo unspecified),nt,?,nt,-9%,2%
Cc1ccc(S(=O)(=O)C(CNC(=O)COc2ccccc2)c2cccs2)cc1 (stereo unspecified),nt,?,nt,-4%,-13%
COc1ccc(S(=O)(=O)N2CCN(C(=O)c3cccs3)CC2)cc1,0%,-10%,-3%,1%,2%
CS(=O)(=O)Nc1cccc(-c2nc(Nc3ccc(F)cc3)c3ccccc3n2)c1,nt,nt,nt,3%,-12%
COc1ccc(C(=O)/C=C/c2cc(C(=O)O)cc3c2OCOC3)c(O)c1,-26%,-23%,1%,?,-30%
COc1ccc(OCc2nn3c(Cn4cnc5ccccc54)nnc3s2)cc1,15µM*,0%,-3%,-25%,-11%
COc1ccc(Cc2nnc(NS(=O)(=O)c3ccccc3)s2)cc1,?,-1%,-4%,6%,-8%
COc1ccc(Oc2ncc3nc(-c4cc(F)cc(F)c4)c(=O)n(C[C@H]4CCCO4)c3n2)cc1,nt,nt,nt,-5%,-17%
O=C(O)c1cc(-n2c(/C=C\c3ccc(F)cc3)nc3ccccc3c2=O)ccc1Cl,nt,-10%,nt,16%,-5%
CCn1nc(C(=O)OCC(=O)NCC(C)C)c2ccccc2c1=O,-4%,-11%,-1%,6%,-7%
Cc1cc(=O)oc2c(O)c(O)ccc12,?,-16%,-2%,71µM*!,?
C=C1C(=O)OC2C[C@@]3(C)CCCC(C)C3=CC12 (stereo partly specified),nt,nt,nt,40µM*,-5%
O=c1[nH]c(Nc2ccccc2Cl)cc2ccccc12,-12%,14µM*,-8%,0%,nt
CCCCC(=O)N1CCc2cc(OC)c(OC)cc2C1COc1ccc(OC)cc1 (stereo unspecified),nt,-17%,nt,-3%,2%
COc1cccc(Nc2sc(C(=O)c3ccc(F)cc3)c(N)c2C(=O)NCc2ccc(C)cc2)c1,nt,6%,nt,2%,-6%
COc1ccc(-c2nn3c(COc4ccccc4)nnc3s2)cc1OC,?,-4%,-6%,-3%,-7%
O=C(NNc1nc(=O)c2cccnc2s1)c1ccccc1O,27µM*,?,-3%,-5%,-3%
O=C(CN1CCN(Cc2ccccc2)CC1)Nc1ccc(Br)cc1,-11%,3%,-5%,-12%,-14%
COc1ccccc1N(CC(=O)N1CCC(C)CC1)S(=O)(=O)c1ccc(C)cc1,nt,-13%,nt,-7%,-5%
NC(=O)NOCc1ccc(Cl)cc1Cl,27µM*,-11%,0%,-22%,0%

# Bioassay records as filed in PubChem.
